# According to PubChem BioAssay (NCATS):
# Records with an inconclusive call do not appear. Entries that show only a call come without a potency. Activity calls are given as the source filed them. Calls come from the whole dose curve; as a rule, active = well fitted curve in the direction sought with a large enough effect in the signal ratio, with a control signal flat (not every such curve was filed as active); inconclusive = small, poorly fitted or top-dose-only effect, or a change in a side signal; inactive = no such curve, though single readings can be large or run the other way; the % refers to the signal ratio.
# Assay: qHTS Assay for Identification of Small Molecule Inducers of Hypoxia Response (AID 2120)
# Details: hypoxia response reporter cells, beta-lactamase ratio readout; series mostly up to 104 µM
# Description: NIH Chemical Genomics Center [NCGC]
# NIH Molecular Libraries Screening Centers Network [MLSCN]
# National Institutes of Environmental Health Sciences [NIEHS]
# National Toxicology Program [NTP]
# Hypoxia-inducible factor-1 (HIF-1) is the major hypoxia-regulated transcription factor that controls cellular responses to low oxygen concentration. HIF-1 is composed of two subunits: hypoxia responsive HIF-1a and constitutively expressed HIF-1b, which is also known as aryl hydrocarbon receptor nuclear translocator. During hypoxic conditions, HIF-1a heterodimerizes with HIF-1b and translocates into the nucleus where the HIF-1 complex binds to the hypoxia-response element (HRE) and activates expression of target genes such as VEGF (vascular endothelial growth factor). The HIF-1 pathway is essential to normal growth and development, and is involved in the pathophysiology of cancer, inflammation, and ischemia.
# Using a beta-lactamase reporter-gene under control of the hypoxia response element, a cell-based assay [CellSensor(TM) HRE-bla ME-180 developed by Invitrogen Corp.] was used to measure hypoxia-induced signaling. Library compounds were measured for their ability to induce the reporter gene activity. Compounds were screened in a titration series in 1536-well format. The inducers were identified based on the AC50 values derived from the screening data.
# NCGC Assay Protocol Summary
# 2500 cells/5uL in Opti-MEM medium containing 0.5% dialyzed FBS, 0.1 mM NEAA, 1 mM sodium pyruvate and 10 mM HEPES was dispensed into 1536-well plates and cells were cultured at 37 degrees Celsius for 4-5 hours and then 23 nL of compounds or DMSO were delivered to each well using a pin tool. The plates were incubated at 37 degrees Celsius for 17 hours. 1 uL of CCF4-dye mixture was added to each well. After incubated at room temperature for 2.5 hours the plates were measured on an EnVision plate reader at Excitation 405nm, Emission1=460nm and Emission 2=530nm. The %Activity was determined from the ratio of 460nm/530nm.
# Potency is the fitted concentration of half-maximal effect.
row,Compound,Potency
1,Oc1ccc(Cl)c(Cl)c1Cl,inactive
2,ClC(Cl)Br,inactive
3,Nc1cc(Cl)cc(Cl)c1,inactive
4,Clc1cccc(Cl)c1,inactive
5,CCCCOCC1CO1 (stereo not given),inactive
6,c1ccc2c(c1)CCNC2,inactive
7,Nc1ccc(Cc2ccc(N)c(Cl)c2)cc1Cl,inactive
8,Oc1c(Cl)cccc1Cl,inactive
9,O=[N+]([O-])c1ccccc1O,inactive
10,N#CC(Cl)(Cl)Cl,inactive
11,CC(C)OC(=O)Cc1ccccc1,inactive
12,COC(=O)c1ccccc1N,inactive
13,BrCC(Br)C1CCC(Br)C(Br)C1 (stereo not given),inactive
14,COc1ccccc1N,inactive
15,O=[N+]([O-])CCO,inactive
16,CCC(Cl)[N+](=O)[O-] (stereo not given),inactive
17,c1ccc2c(c1)-c1cccc3c1c-2cc1ccccc13,44.7 µM (active)
18,CCBr,inactive
19,CNC(=O)O/N=C/C(C)(C)S(C)=O (stereo not given),inactive
20,ClCC(Br)CBr (stereo not given),inactive

row,Compound,Potency
1,CCOP(=S)(OCC)SCCSCC,inactive
2,Clc1ccc(Cl)c(Cl)c1,inactive
3,O=C(Cl)c1ccccc1F,inactive
4,O=[N+]([O-])/C=C/c1ccccc1,inactive
5,N#CCCC#N,inactive
6,CC(=O)CCC(C)=O,inactive
7,CN(C)c1ccc(N(C)C)cc1,inactive
8,ClCC(Cl)CCl,inactive
9,CC(Cl)(Cl)Cl,inactive
10,COc1cc(-c2ccc(N)c(OC)c2)ccc1N,inactive
11,C/C=C/C=O,inactive
12,Clc1ccccc1,inactive
13,CC(C)(COCC1CO1)COCC1CO1 (stereo not given),inactive
14,Cc1ccc(N)cc1Cl,inactive
15,Nc1ccc(Cc2ccc(N)cc2)cc1,inactive
16,C=CCCl,inactive
17,O=NN1CCCCC1,inactive
18,CC[N+](=O)[O-],inactive
19,C=CCO,inactive
20,CC(C)(C)OOC(=O)c1ccccc1,inactive
